# Pf growth 48h – Primary qHTS for delayed death inhibitors of the malarial parasite plastid, 48 hour incubation. Potency, µM (series often up to 28.7 µM), for inactives: at the highest dose activity change, negative = inhibition, hits mostly inhibitors. P. falciparum luciferase growth in erythrocytes, 48 h. 5.9% of 310,000 active; also: potency is read from the fitted curve at half-maximal effect; % is scaled to controls: 0 for no effect and ±100 for the full control effect
#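 Luciferase-expressing P. falciparum in infected erythrocytes (2% hematocrit, 0.1% parasitemia final) in RPMI 1640/0.5% Albumax were exposed to compound for 48 hours at 37 C, 5% CO2; growth read as luminescence.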
# Pf growth 96h – Primary qHTS for delayed death inhibitors of the malarial parasite plastid, 96 hour incubation; P. falciparum luciferase reporter growth, 96 h; Potency, µM (highest dose often 28.7 µM), without a hit: top-dose activity change, negative = inhibition, actives largely listed as inhibitors; 6.9% of 320,000 active; also: potency is read from the fitted curve at half-maximal effect; % is scaled to controls: 0 for no effect and ±100 for the full control effect
#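 Infected RBCs, 2% Hct / 0.05% parasitemia final; luciferase-reporter P. falciparum; cpd 96 h, 37 C, 5% CO2; luciferase detection reagent; luminescence.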
# NS1 inh – qHTS Assay for Inhibitors of Influenza NS1 Protein Function | 0.4% of 270,000 active | Potency, µM (titrated, usually from 46.1 µM), for inactives: at the highest dose activity, positive = more growth | AID 2326, 2010; calls by dose curve; also: potency is read from the fitted curve at half-maximal effect; actives are rising curves; nearly all actives have a fitted effect of over 50% in size
#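 In this qHTS, NS1 from influenza A is expressed in budding yeast, where it slows growth. Cells are switched from glucose to 2% galactose medium (pH 6.0, -URA), treated with compound, and growth recovery is read at OD600.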
# Shiga inhibitor – A qHTS for Small Molecule Inhibitors of Shiga Toxin; Vero cells, Shiga toxin protein synthesis inhibition reporter; inhibition, % at 38.7 µM; 9.2% of 290,000 active; AID 2315, 2010; in the data active = inhibition mostly above about 28%, no sharp cut-off; inactive = mostly below about 43%; also: 0% is about no effect
# Cycloheximide cs – Cycloheximide Counterscreen for Small Molecule Inhibitors of Shiga Toxin; 12% of 300,000 active; max response, %; cell reporter, cycloheximide protein synthesis inhibition counterscreen; AID 2314, 2010; in the data active = max response mostly above about 13%, no sharp cut-off; inactive = mostly below about 14%; also: read at 38.3 µM for the half of the compounds with a filed dose; 0% is about no effect
# An asterisk follows results filed as active; ? = inconclusive; nt = not tested or not shown; [ ] = another dose, or the depositor's remark. An excerpt weighted towards active compounds, which were near 21% of everything screened. Unless noted, calls follow the shape of the dose curve; as a rule, active = well fitted inhibition curve with a large enough effect; inconclusive = small, poorly fitted or top-dose-only effect, or another doubt; inactive = no such curve, though single readings can be large or run the other way.
SMILES,Pf growth 48h,Pf growth 96h,NS1 inh,Shiga inhibitor,Cycloheximide cs
CCOc1ccccc1NC(=S)N1CCN(c2ccccc2F)CC1,-13%,?,2%,0,0
C=C(C)C1CC=C(C)/C(=N/NC(=O)c2ccccc2[N+](=O)[O-])C1 (stereo unspecified),?,0%,nt,9,14
Cc1ccc(NC(=O)CCN2CCC(C)CC2)cc1,34%,13µM*,-2%,-6,-3
COc1cccc(C2=CC(c3ccc(N(C)C)cc3)n3ncnc3N2)c1 (stereo unspecified),10µM*,10%,-20%,31,-4
COc1ccc(-n2cc(CN(C)CCO)c(-c3cccc(F)c3)n2)cc1,?,19%,3%,107*,54*
Cc1nc(Nc2ccc(S(N)(=O)=O)cc2)sc1C(=O)Nc1ccccc1,16%,-3%,nt,-9,-2
CCN(/C=N/S(=O)(=O)c1ccc(Cl)cc1)CC,3%,0%,7%,-1,-1
COc1cccc(COC(=O)C2CCN(C(=O)c3ccc(F)cc3)CC2)c1OC,?,-1%,nt,nt,nt
Cc1ccc(S(=O)(=O)O[C@H]2CC(C(C)(C)C)CC[C@@H]2c2ccccc2)cc1 (stereo partly specified),nt,nt,-3%,nt,nt
COc1ccc(N2C(=O)c3ccccc3C(C)(C)C2=O)cc1,19%,10%,-133%,-11,4
Cc1cc2oc(=O)ccc2cc1[N+](=O)[O-],-7%,12%,1%,-7,1
CC(=O)N1CCN(S(=O)(=O)c2cccc(C(=O)OCC(=O)N3CC(=O)Nc4ccccc43)c2)CC1,-7%,7%,nt,25,16*
COc1ccc(Nc2nc(C(=O)NCc3ccco3)cs2)cc1,?,?,-115%,44,14*
COc1ccc(OC)c(CN2CCN(CCc3ccccc3)C(CCO)C2)c1 (stereo unspecified),-11%,13µM*,2%,2,-2
CC1CCCCN1Cc1ccc(-c2nn[nH]n2)cc1 (stereo unspecified),9%,?,-26%,-3,1
CCN1C(=O)[C@H]2[C@@H](c3ccc(-c4ccc(Cl)c(Cl)c4)c(OC)c3)N[C@@](Cc3ccccc3)(C(=O)OC)[C@H]2C1=O,2.9µM*,3.7µM*,nt,nt,nt
CCn1c(-c2ccc(F)cc2)cnc1SCC(=O)N1CCCCC1C (stereo unspecified),nt,29%,-7%,93*,41*
O=C(NCCCc1ccccc1)c1cnc2n(c1=O)CCS2,55%,-5%,-15%,63*,38*
CS(=O)(=O)c1ccc(S(=O)CC(=O)OCc2ccccc2)c([N+](=O)[O-])c1 (stereo unspecified),-17%[5.75 µM],?,nt,17,11*
Cc1ccc(S(=O)(=O)c2c(N)n(CCN3CCOCC3)c3nc4ccccc4nc23)cc1C,?,10%,-14%,12,13
Cc1ccc(C(=O)N/N=C\c2ccc([N+](=O)[O-])s2)cn1,4.1µM*,0.33µM*,-5%,-13,-2
CCC(=O)N(Cc1cc(=O)[nH]c2ccccc12)c1ccc(C)cc1C,?,?,3%,-8,-4
CCN(CC(=O)NCc1cccs1)C(=O)COc1ccc(C(C)=O)cc1,23%,39%,nt,nt,nt
CCCOc1ccc(C(=O)NCc2ccco2)cc1,?,?,-63%,74*,35*
Cc1ccc(NC(=O)/C=C/c2ccc(Cl)cc2)nc1,60%,24%,-4%,50*,22*
SMILES,Pf growth 48h,Pf growth 96h,NS1 inh,Shiga inhibitor,Cycloheximide cs
Cc1nc2ccc(N=NC3=C(O)CC(C)(C)CC3=O)cc2s1,70%,33%,-4%,110*,96*
CCN(CC)c1ccc(/C=N/N=C(c2ccccc2)c2ccccc2)c(O)c1,?,?,9%,18,-2
Cc1cc(C(=O)OCC(=O)N2CC(=O)Nc3ccccc32)c(C)n1-c1ccc(F)cc1,4.7µM*,2.6µM*,7%,2,6
Cc1cccc(OCc2nc3c4c(ncn3n2)-c2ccccc2CC42CCCC2)c1,-7%,?,3%,-3,4
Cn1cccc1CNCCc1ccccc1,12%,41%,8%,-9,16
Cc1nccn1Cc1ccc(Cl)nc1,10µM*,?,nt,-10,5
O=C(Cn1cnc([N+](=O)[O-])n1)NC1CC1,17%,46%,nt,1,-4
Cc1noc(C)c1S(=O)(=O)N(CCc1ccccc1)Cc1ccccc1,?,?,-69%,-13,-3
CCNc1nc(CC)nc2c1oc1ccccc12,0%,?,-56%,-9,-2
CCOc1ccccc1NC(=O)COC(=O)Cc1ccc(-c2ccccc2)cc1,7%,48%,1%,-10,-1
Nc1nc2ccccc2n1C(=O)c1ccco1,232%,?,2%,90*,55*
O=C(NCCc1ccccc1)c1ccc(S(=O)(=O)N2CCCC2)cc1,-15%,-23%,nt,nt,nt
Cc1ccc(CCNC(=O)C2CCN(S(=O)(=O)c3ccc4nc5c(c(C(=O)O)c4c3)CCCC5)CC2)cc1,?,?,12%,18,1
CCc1cc(=O)oc2c(CN3CCCC3)c(O)c(Cl)cc12,17%,nt,4%,-10,-2
O=C(OCC(=O)N1CCc2ccccc21)c1ccccc1[N+](=O)[O-],103%,24%,nt,nt,nt
O=C(Cn1c(NCCO)nc2ccccc21)Nc1ccc2c(c1)OCCCO2,32%,3%,nt,nt,nt
O=C(NCCc1ccccc1)C1=CCN(S(=O)(=O)c2ccccc2)CC1,4%,23%,4%,35,30*
CC(=O)N(C)c1ccc(OCC(O)Cn2c3ccc(Cl)cc3c3cc(Cl)ccc32)cc1 (stereo unspecified),?,?,2%,-8,-1
O=C(O)c1cccc(S(=O)(=O)Nc2ccccc2C(=O)NCCc2ccccc2)c1,52%,46%,16%,46*,29*
CC(C)c1nc(SCC(=O)c2c[nH]c3ccccc23)n[nH]1,0%,?,1%,32,9
CC/C(=N/Nc1ccccc1)c1cnnc(-c2ccccc2)n1,0.13µM*,0.1µM*,-6%,12,4
CN1CCc2c(sc3nc(NCCO)n(-c4cccc(Cl)c4)c(=O)c23)C1,nt,4.7µM*,4%,-7,-3
O=C(Nc1ncccc1O)c1cccc(S(=O)(=O)N2CCCc3ccccc32)c1,-5%,-49%,nt,nt,nt
COc1ccc(-n2ncc(S(=O)(=O)c3ccccc3)c2-c2ccc(Cl)cc2)cc1,12µM*,?,15%,-3,11
O=C(CCl)N(Cc1cc(=O)[nH]c2ccccc12)c1ccccc1,10µM*,10µM*,2%,-7,-2
CC(NC(=O)c1ccc2c(=O)n3c(nc2c1)CCCCC3)c1ccccc1 (stereo unspecified),-24%,?,nt,nt,nt

# Screening results deposited in PubChem by National Center for Advancing Translational Sciences (NCATS).
